Screening data (PubChem)
TROY signal inh: TROY signaling inhibition | Q293 LMP1-TROYcd NF-kB luciferase reporter, 4 h | inhibition, % at 10 µM | 360,000 compounds, 0.98% hits | AID 1347056;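 active = compounds whose plate-normalised and pattern-corrected inhibition of the luciferase reporter signal at the single screening dose is 50% or more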
HIF-2a inh: inhibitors of HIF-2a; 786-0 RCC cells HIF-2a reporter, luciferase luminescence, overnight; inhibition, % at 18.8 µM; 360,000 compounds, 0.72% hits;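 active = inhibition of the luminescence signal of 40% or more relative to plate controls, in a single-dose primary screen at 18.75 µM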
Peg3 promoter: Peg3 promoter activity inhibition; HeLa PEG-Prom luciferase reporter, luminescence, overnight; inhibition, % at 20 µM; 360,000 compounds, 1.7% hits;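 active = inhibition of at least 50% at 20 µM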
CF NFkB block: blocks PAF-induced NF-kB reporter in cystic fibrosis cells; inhibition, % at 5 µM; 360,000 compounds, 0.86% hits; KKLEB NF-kB-GFP reporter, GFP fluorescence overnight; AID 588850;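 active = at least 50% inhibition at 5 µM, scaled per plate between neutral and stimulator controls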;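 also: PAF is a Pseudomonas aeruginosa culture filtrate used as stimulus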
KKLEB tox: reduces viability of KKLEB cystic fibrosis airway cells; KKLEB CF airway cells viability, ATPlite luminescence, overnight; hits give low values; cells stimulated with P. aeruginosa culture filtrate; activity change (cytotoxicity), % at 5 µM; 360,000 compounds, 0.36% hits;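 active = corrected activity change at or below -50% at 5 µM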
TWEAK Fn14 block: TWEAK-Fn14 signaling inhibition; TWEAK-stimulated Fn14 reporter cells, luciferase luminescence, 8 h; inhibition, % at 10 µM; 360,000 compounds, 2% hits; AID 1159606; in the data active = inhibition above about 50%
A number is an active result. An excerpt weighted towards active compounds, which were near 4% of everything screened.

Results for COc1cccc(CN2CCC2(C)C(=O)Nc2cccc(Oc3ccccc3)c2)c1F (stereo not given) ?
TROY signal inh: inactive; HIF-2a inh: inactive; Peg3 promoter: 52.0; CF NFkB block: inactive; KKLEB tox: inactive; TWEAK Fn14 block: inactive

What do the screens show for `c1ccc(SC23CCCCN(CCC2)[C@]32CO2)cc1` (stereo not given in full)?
TROY signal inh: inactive; HIF-2a inh: inactive; TWEAK Fn14 block: inactive

Results for OCC1(Cc2ccc(Cl)cc2)CCN(Cc2ccccc2F)CC1 ?
TROY signal inh: inactive; HIF-2a inh: inactive; Peg3 promoter: inactive; CF NFkB block: inactive; KKLEB tox: inactive; TWEAK Fn14 block: inactive

What do the screens show for `Cc1ccc(NC(=O)CSC(C)C(=O)OCc2cc(=O)oc3cc(O)ccc23)cc1` (stereo not given)?
TROY signal inh: inactive; HIF-2a inh: inactive; Peg3 promoter: inactive; CF NFkB block: inactive; KKLEB tox: inactive; TWEAK Fn14 block: inactive

Results for CCOC(=O)C1=C(COC(=O)CCOc2ccc(OC)cc2)NC(=O)NC1C (stereo not given) ?
TROY signal inh: inactive; HIF-2a inh: inactive; Peg3 promoter: inactive; CF NFkB block: inactive; KKLEB tox: inactive; TWEAK Fn14 block: inactive

What do the screens show for `Clc1ccc(Nc2ncnc3c2cnn3-c2ccccc2)cc1`?
TROY signal inh: inactive; HIF-2a inh: inactive; Peg3 promoter: inactive; CF NFkB block: inactive; KKLEB tox: inactive; TWEAK Fn14 block: inactive

How did OC(Cc1cccc(Br)c1)c1ncc(-c2cccc(C(F)(F)F)c2)[nH]1 (stereo not given) do in these assays?
TROY signal inh: inactive; HIF-2a inh: inactive; Peg3 promoter: 50; CF NFkB block: inactive; KKLEB tox: inactive; TWEAK Fn14 block: inactive

What do the screens show for `C#CCOCCOCCOCCNc1nc(N2CCN(C(=O)CCCCCCCCCCNC(=O)[C@H](CCCCN)n3cc(C[C@@H](C)CC)nn3)CC2)nc(N2CCN(C(=O)CCCCCCCCCCNC(=O)[C@H](CCCCN)n3cc(C[C@@H](C)CC)nn3)CC2)n1`?
TROY signal inh: 65.1; HIF-2a inh: inactive; Peg3 promoter: 104.8; CF NFkB block: inactive; KKLEB tox: inactive; TWEAK Fn14 block: 51.2

What do the screens show for `O=C(O)c1cccc(NS(=O)(=O)c2cc(S(=O)(=O)c3ccc(Cl)cc3)ccc2Cl)c1`?
TROY signal inh: inactive; HIF-2a inh: inactive; Peg3 promoter: inactive; CF NFkB block: inactive; KKLEB tox: inactive; TWEAK Fn14 block: inactive

How did CC(=O)c1ccc2c(c1)OCCOCCOCCOCCOCCO2 do in these assays?
TROY signal inh: inactive; HIF-2a inh: inactive; Peg3 promoter: inactive; CF NFkB block: inactive; KKLEB tox: inactive; TWEAK Fn14 block: 87

How did COc1ccc(NC(=O)Cc2csc(NC(=O)Nc3ccccc3OC)n2)c(OC)c1 do in these assays?
TROY signal inh: inactive; HIF-2a inh: inactive; Peg3 promoter: inactive; CF NFkB block: inactive; KKLEB tox: inactive; TWEAK Fn14 block: inactive

What do the screens show for `O=[N+]([O-])/C=C\c1ccc(N2CCOCC2)cc1`?
TROY signal inh: 53; HIF-2a inh: 55; Peg3 promoter: inactive; CF NFkB block: inactive; KKLEB tox: inactive; TWEAK Fn14 block: 53

What do the screens show for `CC(C)Cc1nc2oc3c(NCCCN4CCOCC4)ncnc3c2c2c1CCC2`?
TROY signal inh: inactive; HIF-2a inh: inactive; Peg3 promoter: inactive; CF NFkB block: inactive; KKLEB tox: inactive; TWEAK Fn14 block: inactive

Results for Cc1ccc(C2CC(=O)c3cnc(N4CCN(c5ccccc5)CC4)nc3C2)cc1 (stereo not given) ?
TROY signal inh: inactive; HIF-2a inh: inactive; Peg3 promoter: inactive; CF NFkB block: inactive; KKLEB tox: inactive; TWEAK Fn14 block: 58

How did O=C(CCN1C(=O)/C(=C/c2cccs2)SC1=S)Nc1cccc(O)c1 do in these assays?
TROY signal inh: 53.7; HIF-2a inh: inactive; Peg3 promoter: inactive; CF NFkB block: inactive; KKLEB tox: inactive; TWEAK Fn14 block: inactive

How did O=C(Nc1ccccc1)C1=C[C@@H](C2CCCCC2)C[C@@H](OCCCCO)O1 do in these assays?
TROY signal inh: 67.1; HIF-2a inh: inactive; Peg3 promoter: inactive; CF NFkB block: inactive; KKLEB tox: inactive; TWEAK Fn14 block: 62.0

Results for Cc1ccc(-c2nc(-c3nccc4ccccc34)oc2-c2ccccc2)cc1 ?
TROY signal inh: 62.5; HIF-2a inh: inactive; Peg3 promoter: inactive; CF NFkB block: inactive; KKLEB tox: inactive; TWEAK Fn14 block: inactive

How did CCCN(CCC)CCCNC(=O)c1cc2cc3ccc(OC)cc3nc2o1 do in these assays?
TROY signal inh: inactive; HIF-2a inh: inactive; Peg3 promoter: inactive; CF NFkB block: inactive; KKLEB tox: inactive; TWEAK Fn14 block: inactive

What do the screens show for `CC(C)C[C@H]1CN(CCCC[C@@H]2CNC(=O)C(=O)N2CC2CCCCC2)C(=O)C(=O)N1CCc1ccc(O)cc1`?
TROY signal inh: inactive; HIF-2a inh: inactive; TWEAK Fn14 block: inactive

Results for O=CNc1cc(-c2ccccc2)cn2c(-c3ccc(F)c(Cl)c3)cnc12 ?
TROY signal inh: inactive; HIF-2a inh: inactive; Peg3 promoter: inactive; CF NFkB block: inactive; KKLEB tox: inactive; TWEAK Fn14 block: inactive

What do the screens show for `CN(Cc1ccc(Cl)cc1)C(=O)CCl`?
TROY signal inh: inactive; HIF-2a inh: inactive; Peg3 promoter: inactive; CF NFkB block: 50.2; KKLEB tox: -56.7; TWEAK Fn14 block: inactive

Results for CC(=O)Nc1cccc(C(=O)N/N=C/c2c[nH]c3ccccc23)c1 ?
TROY signal inh: inactive; HIF-2a inh: inactive; Peg3 promoter: inactive; CF NFkB block: inactive; KKLEB tox: inactive; TWEAK Fn14 block: inactive

Results for COc1cccc(-c2cnc(C(O)c3cccc(F)c3)[nH]2)c1 (stereo not given) ?
TROY signal inh: 52; HIF-2a inh: inactive; Peg3 promoter: inactive; CF NFkB block: inactive; KKLEB tox: inactive; TWEAK Fn14 block: inactive

What do the screens show for `COc1ccc(C(=O)NC2CC2)cc1OC1CCN(Cc2cc(C)c(C)cc2C)CC1`?
TROY signal inh: inactive; HIF-2a inh: inactive; Peg3 promoter: inactive; CF NFkB block: inactive; KKLEB tox: inactive; TWEAK Fn14 block: 88

What do the screens show for `COc1cccc(CNC(=O)CCl)c1`?
TROY signal inh: inactive; HIF-2a inh: inactive; Peg3 promoter: inactive; CF NFkB block: inactive; KKLEB tox: inactive; TWEAK Fn14 block: inactive

How did CC(=O)NCCNC(=O)c1ccc(CSc2nc3ccccc3s2)cc1 do in these assays?
TROY signal inh: 69.2; HIF-2a inh: inactive; Peg3 promoter: inactive; CF NFkB block: inactive; KKLEB tox: inactive; TWEAK Fn14 block: 85.0

What do the screens show for `C=CCn1c(C)cc(C(=O)Cn2nc(C(=O)O)c3ccccc3c2=O)c1C`?
TROY signal inh: inactive; HIF-2a inh: inactive; Peg3 promoter: inactive; CF NFkB block: inactive; KKLEB tox: inactive; TWEAK Fn14 block: 55

Results for Cc1cc(NC(=O)c2ccc3c(c2)C(=O)N(C(C)(C)C)C3=O)no1 ?
TROY signal inh: inactive; HIF-2a inh: inactive; Peg3 promoter: inactive; CF NFkB block: inactive; KKLEB tox: inactive; TWEAK Fn14 block: inactive

Results for COc1ccc([C@@H]2[C@@H]3C(=O)N(C(C)(C)C)C(=O)[C@@H]3[C@]3(Cc4ccccc4)C(=O)N(c4ccc(Br)cc4)C(=O)N23)cc1 ?
TROY signal inh: inactive; HIF-2a inh: inactive; Peg3 promoter: inactive; CF NFkB block: 71; KKLEB tox: -83; TWEAK Fn14 block: inactive
